The text below walks through data of PubChem BioAssay (NCATS).

Records with an inconclusive call do not appear. Values without a mark were called inactive. Active and inactive are the calls of the source. Calls come from the whole dose curve; tested in HEK293 reporter line.
% is set by controls: 0 for no effect and ±100 for the full control effect.

A short description of the first assay: qHTS for Inhibitors of the Functional Ribonucleoprotein Complex (vRNP) of Lassa (LASV) Arenavirus: LASV Primary Screen - GLuc reporter signal (AID 1347082). Note: nearly all actives have a fitted effect of over 60% in size. The note with it: LASV minigenome vRNP, Gaussia luciferase reporter; series mostly up to 57.5 µM; activity change, negative = inhibition: at the top concentration.
With `NCCS(=O)(=O)O`, the Potency result is “inactive”.

For the compound `CCOC(N)=O`, the “activity change, negative = inhibition” value is -1.53%.

`O=C(NC(Cc1cc(=O)[nH]c2ccccc12)C(=O)O)c1ccc(Cl)cc1` (stereo not given): the Potency result is “inactive”.

With `CN1CC(=O)NC1=N`, the “activity change, negative = inhibition” value is -3.24%.

Take `Cc1ccc(-c2ccccc2C#N)cc1`: the “activity change, negative = inhibition” value is -1.64%.

Take `O=C(OOC(=O)c1ccccc1)c1ccccc1`: the “activity change, negative = inhibition” value was -0.712%.

`COc1cc(/C=C/C(N)=O)cc(OC)c1OC`: the “activity change, negative = inhibition” value was -6.52%.

With `CN(C)CCOC(=O)COc1ccc(Cl)cc1`, the Potency entry was “inactive”.

Regarding `CC(=O)OCC(=O)[C@@]1(O)CC[C@H]2[C@@H]3CCC4=CC(=O)C=C[C@]4(C)[C@@]3(F)[C@@H](O)C[C@@]21C`, the “activity change, negative = inhibition” value is 11.8%.

As to `Nc1ccc(C(=O)OCC(O)CO)cc1` (stereo not given), the “activity change, negative = inhibition” value is 2.06%.

As to `Nc1ccc(S(=O)(=O)Nc2ccccn2)cc1`, the Potency entry is “inactive”.

As for `COC(=O)CCCCC(CCSS/C(CCO)=C(\C)N(C=O)Cc1cnc(C)nc1N)SC(C)=O` (stereo not given), the “activity change, negative = inhibition” value is 8.05%.

For `CCCN1CCCC[C@H]1C(=O)Nc1c(C)cccc1C`, the “activity change, negative = inhibition” value was 5.83%.

Take `CC(N=C(NC#N)Nc1ccncc1)C(C)(C)C` (stereo not given): the Potency entry is “inactive”.

As to `Cn1nnc2c(C(N)=O)ncn2c1=O`, the Potency result is “inactive”.

As to `COc1ccnc(CS(=O)c2nc3ccc(OC(F)F)cc3[nH]2)c1OC` (stereo not given), the Potency result was “inactive”.

On to `CCC(=O)c1c(O)cc(O)cc1O`, for which the “activity change, negative = inhibition” value was -8.71%.

Consider `CCOC(=O)[C@H](CCc1ccccc1)N[C@@H](C)C(=O)N1[C@H](C(=O)O)C[C@H]2CCCC[C@@H]21`, for which the “activity change, negative = inhibition” value is 13.6%.

`CC[C@]12CCCN3CCc4c(n(c5ccccc45)[C@@](O)(C(=O)OC)C1)[C@@H]32`: the Potency entry was “inactive”.

A further assay in a line: qHTS for Inhibitors of the Functional Ribonucleoprotein Complex (vRNP) of Lassa (LASV) Arenavirus: Viability assay - alamar blue signal for LASV Primary Screen (AID 1347083). Note: nearly all actives have a fitted effect of over 80% in size. Note: potency is the fitted concentration of half-maximal effect. The note with it: cell viability, alamar blue fluorescence (LASV minigenome counter-screen); series mostly up to 57.5 µM; activity change, negative = reduced viability: at the top concentration.
`CCCCCCCCCCCC(=O)[O][Sn]([CH2]CCC)([CH2]CCC)[O]C(=O)CCCCCCCCCCC`: the “activity change, negative = reduced viability” value is 3.03%.

As for `CCCCCCOc1ccccc1C(N)=O`, the “activity change, negative = reduced viability” value was -1.98%.

For the compound `Nc1ccc(C(=O)O)c(O)c1`, the “activity change, negative = reduced viability” value is -1.09%.

On to `Cc1ncc(CO)c(CN)c1O`, for which the “activity change, negative = reduced viability” value is 9.73%.

Take `C=CCc1ccc(O)c(OC)c1`: the “activity change, negative = reduced viability” value was 4.04%.

As to `CCC(Cc1c(I)cc(I)c(N)c1I)C(=O)O` (stereo not given), the “activity change, negative = reduced viability” value is -5.28%.

With `CN(c1nccc(=O)[nH]1)C1CCN(c2nc3ccccc3n2Cc2ccc(F)cc2)CC1`, the Potency was 30.6 µM (active).

`c1ccc2c(CC3=NCCN3)cccc2c1`: the “activity change, negative = reduced viability” value is 5.76%.

Regarding `CCN1CCC[C@H]1CNC(=O)c1cc(S(N)(=O)=O)ccc1OC`, the Potency result is “inactive”.

For the compound `CCN(CC)CC#CCOC(=O)C(O)(c1ccccc1)C1CCCCC1` (stereo not given), the “activity change, negative = reduced viability” value was -0.715%.

With `O=c1[nH]c(=O)n([C@H]2CCCO2)cc1F`, the “activity change, negative = reduced viability” value is -6.76%.

`Cc1c(C(=O)NCCO)[n+](=O)c2ccccc2n1[O-]`: the “activity change, negative = reduced viability” value was 8.54%.

As to `CC(C)(C)NCC(O)COc1ccc(NC(=O)NC2CCCCC2)cc1` (stereo not given), the “activity change, negative = reduced viability” value was -3.38%.

As for `NS(=O)(=O)c1cc(Cl)c(Cl)c(S(N)(=O)=O)c1`, the “activity change, negative = reduced viability” value is 2.26%.

Take `O=C(OCc1ccccc1)c1ccccc1`: the “activity change, negative = reduced viability” value was 0.948%.

Regarding `C/C=C1\[C@H]2C=C(C)C[C@]1(N)c1ccc(=O)[nH]c1C2`, the “activity change, negative = reduced viability” value was 5.14%.

`COc1ccc(-c2cc(=O)c3c(O)cc(O[C@@H]4O[C@H](CO[C@@H]5O[C@@H](C)[C@H](O)[C@@H](O)[C@H]5O)[C@@H](O)[C@H](O)[C@H]4O)cc3o2)cc1O`: the “activity change, negative = reduced viability” value is 4.23%.

For `CCCCCN(CCCOC)C(=O)C(CCC(=O)O)NC(=O)c1ccc(Cl)c(Cl)c1` (stereo not given), the “activity change, negative = reduced viability” value is 2.75%.

`C[C@H]1C[C@@H]2[C@H]([C@@H](O)C[C@@]3(C)[C@H]2CC[C@]3(O)C(=O)CO)[C@@]2(C)C=CC(=O)C=C12`: the “activity change, negative = reduced viability” value was 4.03%.

With `NCCS(=O)(=O)O`, the Potency result is “inactive”.

On to `CCOC(N)=O`, for which the “activity change, negative = reduced viability” value is -2.48%.

Turning to `O=C(NC(Cc1cc(=O)[nH]c2ccccc12)C(=O)O)c1ccc(Cl)cc1` (stereo not given), the Potency result is “inactive”.

Consider `CN1CC(=O)NC1=N`, for which the “activity change, negative = reduced viability” value is 3.75%.

As for `Cc1ccc(-c2ccccc2C#N)cc1`, the “activity change, negative = reduced viability” value was 0.343%.

Regarding `O=C(OOC(=O)c1ccccc1)c1ccccc1`, the “activity change, negative = reduced viability” value was -2.23%.

With `COc1cc(/C=C/C(N)=O)cc(OC)c1OC`, the “activity change, negative = reduced viability” value is 6.38%.

For `CN(C)CCOC(=O)COc1ccc(Cl)cc1`, the Potency result was “inactive”.

As for `CC(=O)OCC(=O)[C@@]1(O)CC[C@H]2[C@@H]3CCC4=CC(=O)C=C[C@]4(C)[C@@]3(F)[C@@H](O)C[C@@]21C`, the “activity change, negative = reduced viability” value is -0.847%.

`Nc1ccc(C(=O)OCC(O)CO)cc1` (stereo not given): the “activity change, negative = reduced viability” value was -0.301%.

On to `Nc1ccc(S(=O)(=O)Nc2ccccn2)cc1`, for which the Potency entry was “inactive”.

On to `COC(=O)CCCCC(CCSS/C(CCO)=C(\C)N(C=O)Cc1cnc(C)nc1N)SC(C)=O` (stereo not given), for which the “activity change, negative = reduced viability” value is 11.5%.

On to `CCCN1CCCC[C@H]1C(=O)Nc1c(C)cccc1C`, for which the “activity change, negative = reduced viability” value is 2.18%.

Turning to `CC(N=C(NC#N)Nc1ccncc1)C(C)(C)C` (stereo not given), the Potency result was “inactive”.

Consider `Cn1nnc2c(C(N)=O)ncn2c1=O`, for which the Potency result was “inactive”.

For `COc1ccnc(CS(=O)c2nc3ccc(OC(F)F)cc3[nH]2)c1OC` (stereo not given), the “activity change, negative = reduced viability” value is -4.35%.

As to `CCC(=O)c1c(O)cc(O)cc1O`, the “activity change, negative = reduced viability” value is 32.9%.

Turning to `CCOC(=O)[C@H](CCc1ccccc1)N[C@@H](C)C(=O)N1[C@H](C(=O)O)C[C@H]2CCCC[C@@H]21`, the “activity change, negative = reduced viability” value is 4.19%.

Turning to `CC[C@]12CCCN3CCc4c(n(c5ccccc45)[C@@](O)(C(=O)OC)C1)[C@@H]32`, the Potency entry is “inactive”.

Another assay in a line: qHTS for Inhibitors of the Functional Ribonucleoprotein Complex (vRNP) of Lymphocytic Choriomeningitis Arenaviruses (LCMV): Viability assay - alamar blue signal for LCMV Primary Screen (AID 1347085). Note: nearly all actives have a fitted effect of over 80% in size. The conditions noted are these: alamar blue viability counter-screen, LCMV vRNP screen cells; series mostly up to 57.5 µM; activity change, negative = lower viability: at the top concentration. In general terms: In qHTS, concentration-response curves come from the screen itself.
`CCCCCCCCCCCC(=O)[O][Sn]([CH2]CCC)([CH2]CCC)[O]C(=O)CCCCCCCCCCC`: the “activity change, negative = lower viability” value is 0.668%.

With `CCCCCCOc1ccccc1C(N)=O`, the “activity change, negative = lower viability” value was 24.4%.

As for `Nc1ccc(C(=O)O)c(O)c1`, the “activity change, negative = lower viability” value was -1.62%.

`Cc1ncc(CO)c(CN)c1O`: the “activity change, negative = lower viability” value was 10.3%.

On to `C=CCc1ccc(O)c(OC)c1`, for which the “activity change, negative = lower viability” value is 8.51%.

`CCC(Cc1c(I)cc(I)c(N)c1I)C(=O)O` (stereo not given): the “activity change, negative = lower viability” value was 1.67%.

Turning to `CN(c1nccc(=O)[nH]1)C1CCN(c2nc3ccccc3n2Cc2ccc(F)cc2)CC1`, the “activity change, negative = lower viability” value is 19.5%.

As for `c1ccc2c(CC3=NCCN3)cccc2c1`, the “activity change, negative = lower viability” value is 5.25%.

Regarding `CCN1CCC[C@H]1CNC(=O)c1cc(S(N)(=O)=O)ccc1OC`, the Potency result is “inactive”.

For `CCN(CC)CC#CCOC(=O)C(O)(c1ccccc1)C1CCCCC1` (stereo not given), the Potency entry is “inactive”.

Take `O=c1[nH]c(=O)n([C@H]2CCCO2)cc1F`: the “activity change, negative = lower viability” value was 0.395%.

As to `Cc1c(C(=O)NCCO)[n+](=O)c2ccccc2n1[O-]`, the “activity change, negative = lower viability” value was 6.07%.

Consider `CC(C)(C)NCC(O)COc1ccc(NC(=O)NC2CCCCC2)cc1` (stereo not given), for which the “activity change, negative = lower viability” value is -2.47%.

For `NS(=O)(=O)c1cc(Cl)c(Cl)c(S(N)(=O)=O)c1`, the “activity change, negative = lower viability” value is -5.59%.

As to `O=C(OCc1ccccc1)c1ccccc1`, the “activity change, negative = lower viability” value is -0.756%.

In the case of `C/C=C1\[C@H]2C=C(C)C[C@]1(N)c1ccc(=O)[nH]c1C2`, the “activity change, negative = lower viability” value was 9.96%.

For the compound `COc1ccc(-c2cc(=O)c3c(O)cc(O[C@@H]4O[C@H](CO[C@@H]5O[C@@H](C)[C@H](O)[C@@H](O)[C@H]5O)[C@@H](O)[C@H](O)[C@H]4O)cc3o2)cc1O`, the “activity change, negative = lower viability” value was 4.78%.

As for `CCCCCN(CCCOC)C(=O)C(CCC(=O)O)NC(=O)c1ccc(Cl)c(Cl)c1` (stereo not given), the “activity change, negative = lower viability” value is 2.43%.

`C[C@H]1C[C@@H]2[C@H]([C@@H](O)C[C@@]3(C)[C@H]2CC[C@]3(O)C(=O)CO)[C@@]2(C)C=CC(=O)C=C12`: the “activity change, negative = lower viability” value is 9.04%.

`NCCS(=O)(=O)O`: the Potency entry is “inactive”.

Regarding `CCOC(N)=O`, the “activity change, negative = lower viability” value was -3.37%.

In the case of `O=C(NC(Cc1cc(=O)[nH]c2ccccc12)C(=O)O)c1ccc(Cl)cc1` (stereo not given), the Potency entry is “inactive”.

For the compound `CN1CC(=O)NC1=N`, the “activity change, negative = lower viability” value was 4.01%.

Turning to `Cc1ccc(-c2ccccc2C#N)cc1`, the “activity change, negative = lower viability” value is -0.952%.

Consider `O=C(OOC(=O)c1ccccc1)c1ccccc1`, for which the “activity change, negative = lower viability” value was 1.92%.

Consider `COc1cc(/C=C/C(N)=O)cc(OC)c1OC`, for which the “activity change, negative = lower viability” value was -2.93%.

Take `CN(C)CCOC(=O)COc1ccc(Cl)cc1`: the Potency entry is “inactive”.

For `CC(=O)OCC(=O)[C@@]1(O)CC[C@H]2[C@@H]3CCC4=CC(=O)C=C[C@]4(C)[C@@]3(F)[C@@H](O)C[C@@]21C`, the “activity change, negative = lower viability” value is -1.75%.

For `Nc1ccc(C(=O)OCC(O)CO)cc1` (stereo not given), the “activity change, negative = lower viability” value is 3.31%.

Take `Nc1ccc(S(=O)(=O)Nc2ccccn2)cc1`: the Potency result was “inactive”.

As to `COC(=O)CCCCC(CCSS/C(CCO)=C(\C)N(C=O)Cc1cnc(C)nc1N)SC(C)=O` (stereo not given), the “activity change, negative = lower viability” value was 6.45%.

As to `CCCN1CCCC[C@H]1C(=O)Nc1c(C)cccc1C`, the “activity change, negative = lower viability” value is 18.5%.

In the case of `CC(N=C(NC#N)Nc1ccncc1)C(C)(C)C` (stereo not given), the Potency entry is “inactive”.

On to `Cn1nnc2c(C(N)=O)ncn2c1=O`, for which the Potency entry is “inactive”.

As to `COc1ccnc(CS(=O)c2nc3ccc(OC(F)F)cc3[nH]2)c1OC` (stereo not given), the “activity change, negative = lower viability” value is 12.6%.

`CCC(=O)c1c(O)cc(O)cc1O`: the “activity change, negative = lower viability” value is 18.4%.

For `CCOC(=O)[C@H](CCc1ccccc1)N[C@@H](C)C(=O)N1[C@H](C(=O)O)C[C@H]2CCCC[C@@H]21`, the “activity change, negative = lower viability” value was 2.81%.

As to `CC[C@]12CCCN3CCc4c(n(c5ccccc45)[C@@](O)(C(=O)OC)C1)[C@@H]32`, the Potency result is “inactive”.
